Drawing on PubChem BioAssay (EPA / NIEHS), this text covers outcome and AC50 for 27 molecules.

Inconclusive results are not listed. Active and inactive are the calls of the source. Rule for the calls, unless noted: active = hit-call score of the fitted dose curve at least 0.9, where 1 is the maximum; inactive = score below 0.9.

Experiment [1] can be described thus: ACEA_ER_80hr: ACEA Biosciences xCELLigence Real-Time Cell Analysis on Estrogen Receptor Agonism for Proliferation (AID 2282667; active = hit-call score of the fitted dose curve at least 0.9, where 1 is the maximum). The note with it: T47D proliferation, impedance (xCELLigence), 80 h. A digest of the protocol:
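Impedance readout (RT-CES) of T47D proliferation at 80 h post-dose; gain of signal vs DMSO baseline. Compounds: 8 conc, 1:4 serial, top 100 uM final, ≤0.5% DMSO; biological duplicate.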

Experiment [2] is described as follows: ATG_CRE_CIS: Attagene CIS-FACTORIAL HepG2 Assay for human cAMP Responsive Element (CRE) binding protein 3 (AID 2282926). The conditions noted are these: HepG2 CRE cis-reporter, Attagene multiplexed mRNA; actives raise or lower the signal. A digest of the protocol: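 Readout: fluorescently labelled reporter transcripts resolved by capillary electrophoresis after RT-PCR, taken 24 h post-dosing in transfected HepG2. Endogenous transcription factor activity drives each cis-element reporter; gain or loss of signal fitted relative to DMSO control.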

In experiment [3] the target is CCAAT/enhancer-binding protein beta (Homo sapiens) (UniProt P17676). As to the kind of experiment: ATG_C_EBP_CIS: Attagene CIS-FACTORIAL HepG2 Assay for human CCAAT/Enhancer Binding Protein (C/EBP) beta (AID 2282927). The conditions noted are these: HepG2 Attagene cis-factorial transcription factor reporter; actives raise or lower the signal. In short, it runs like this: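 Endogenous C/EBPb-driven reporter transcripts measured in transfected human HepG2 cells at 24 h via RT-PCR and capillary electrophoresis of labelled fragments. Activity fitted in both directions relative to DMSO baseline.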
Sequence of CCAAT/enhancer-binding protein beta (Homo sapiens) (P17676 whole entry, looked up, the tested form may be a part): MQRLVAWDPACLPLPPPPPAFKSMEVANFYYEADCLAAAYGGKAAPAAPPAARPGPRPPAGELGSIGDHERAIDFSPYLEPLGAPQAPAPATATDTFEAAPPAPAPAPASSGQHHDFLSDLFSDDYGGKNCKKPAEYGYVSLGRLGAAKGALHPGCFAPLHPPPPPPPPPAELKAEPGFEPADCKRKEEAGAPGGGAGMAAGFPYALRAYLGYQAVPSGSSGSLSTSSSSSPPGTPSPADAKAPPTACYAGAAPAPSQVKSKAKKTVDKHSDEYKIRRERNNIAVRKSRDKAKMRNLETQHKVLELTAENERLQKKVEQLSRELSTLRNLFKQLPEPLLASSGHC

Experiment [4] can be described thus: ATG_CMV_CIS: Attagene CIS-FACTORIAL HepG2 Assay for human CMV (Internal Marker) (AID 2282928).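 Note: endpoint acts as a background internal control marker rather than a target.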 The note with it: HepG2 CMV promoter reporter, transcription factor profiling; actives raise or lower the signal. In short, it runs like this: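 Fluorescence intensity of RT-PCR-derived reporter fragments, resolved by capillary electrophoresis, gives the signal. HepG2 liver cells bearing transfected cis-element reporters were treated 24 h; activity in either direction was fit relative to DMSO-treated controls.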

A short description of experiment [5]: ATG_DR4_LXR_CIS: Attagene CIS-FACTORIAL HepG2 Assay for human Liver X Receptor (LXR), DR4 submotif (AID 2282929). The note with it: HepG2 Attagene DR4 cis-reporter, mRNA transcription; actives raise or lower the signal. In short, it runs like this:
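HepG2, transient MRTU transfection, cis-element (DR4) promoter; 24 h compound exposure; total RNA → oligo(dT) RT → PCR → 6-FAM primer extension → HpaI cut → CE. Gain/loss vs DMSO, bidirectional fit.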

Experiment [6] is described as follows: ATG_AP_1_CIS: Attagene CIS-FACTORIAL HepG2 Assay for human Activator Protein 1 (AP-1) (AID 2282931). The note with it: HepG2 Attagene cis-factorial AP-1 reporter mRNA; actives raise or lower the signal. In short, it runs like this: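 Transient MRTU transfection of HepG2 → 24 h chemical treatment → RNA isolation, RT-PCR, 6-FAM labelling, HpaI digest → capillary electrophoresis. Fit: bidirectional, DMSO negative control.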

A short description of experiment [7]: ATG_AP_2_CIS: Attagene CIS-FACTORIAL HepG2 Assay for human Activator Protein 2 (AP-2) (AID 2282932). The conditions noted are these: HepG2 AP-2 cis-reporter, Attagene transcription factor profiling; actives raise or lower the signal. A digest of the protocol: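 Transiently transfected HepG2 cells are exposed to chemical for 24 h. Reporter transcripts are then measured as fluorescence following RT-PCR and capillary separation, and gain- or loss-of-signal is fitted relative to DMSO.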

Experiment [8] is described as follows: ATG_BRE_CIS: Attagene CIS-FACTORIAL HepG2 Assay for human Bone Morphogenetic Protein (BMP) Response Element (BRE) (AID 2282933). The note with it: HepG2 BMP response element reporter, Attagene transcription factor profiling; actives raise or lower the signal. In short, it runs like this: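 After a 24 h chemical treatment, transiently transfected HepG2 cells were lysed for RNA; reporter transcripts were quantified by fluorescent RT-PCR and capillary electrophoresis, normalised to DMSO.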

Experiment [9] has as its target Retinoic acid receptor alpha (Homo sapiens) (UniProt P10276). Description: ATG_DR5_RAR_CIS: Attagene CIS-FACTORIAL HepG2 Assay for human Retinoic Acid Receptor Alpha (RARE), DR5 submotif (AID 2282934).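 For AC50: reporter responds to endogenous RAR alpha beta and gamma in HepG2 not RARA alone.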 The note with it: HepG2 Attagene cis-factorial RARE DR5 reporter, mRNA; actives raise or lower the signal. In short, it runs like this:
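Reporter transcripts from a DR5-regulated unit, measured via RT-PCR plus capillary electrophoresis, reflect endogenous RAR activity in transiently transfected human HepG2 liver cells. Exposure lasted 24 h; gain or loss of signal scored against DMSO.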

Experiment [10] addresses Aryl hydrocarbon receptor (Homo sapiens) (UniProt P35869). Description: ATG_Ahr_CIS: Attagene CIS-FACTORIAL HepG2 Assay for human Aryl Hydrocarbon Receptor (Ahr) (AID 2282930). The note with it: HepG2 AhR cis-factorial reporter transcription; actives raise or lower the signal. A digest of the protocol:
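Reporter mRNA levels, quantified by RT-PCR and fluorescent capillary electrophoresis, reflect endogenous AhR transcriptional activity in HepG2 cells carrying transfected cis-promoter reporter constructs. Readout at 24 h post-dose; gain or loss fitted against DMSO baseline.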

Sequence of Retinoic acid receptor alpha (Homo sapiens) (P10276 whole entry, looked up): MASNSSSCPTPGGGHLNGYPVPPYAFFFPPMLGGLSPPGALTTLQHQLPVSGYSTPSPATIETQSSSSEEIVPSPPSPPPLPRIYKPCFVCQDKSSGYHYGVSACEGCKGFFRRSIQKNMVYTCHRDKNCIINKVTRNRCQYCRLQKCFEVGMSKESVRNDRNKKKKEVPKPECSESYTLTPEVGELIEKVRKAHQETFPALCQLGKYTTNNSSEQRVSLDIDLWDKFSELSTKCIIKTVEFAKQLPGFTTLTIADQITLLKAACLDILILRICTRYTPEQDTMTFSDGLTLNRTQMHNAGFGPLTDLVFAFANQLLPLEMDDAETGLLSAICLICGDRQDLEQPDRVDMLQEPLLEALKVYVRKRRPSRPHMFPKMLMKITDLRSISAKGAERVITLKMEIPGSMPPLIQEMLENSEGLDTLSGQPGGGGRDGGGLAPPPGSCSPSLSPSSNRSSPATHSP
Sequence of Aryl hydrocarbon receptor (Homo sapiens) (P35869 whole entry, looked up): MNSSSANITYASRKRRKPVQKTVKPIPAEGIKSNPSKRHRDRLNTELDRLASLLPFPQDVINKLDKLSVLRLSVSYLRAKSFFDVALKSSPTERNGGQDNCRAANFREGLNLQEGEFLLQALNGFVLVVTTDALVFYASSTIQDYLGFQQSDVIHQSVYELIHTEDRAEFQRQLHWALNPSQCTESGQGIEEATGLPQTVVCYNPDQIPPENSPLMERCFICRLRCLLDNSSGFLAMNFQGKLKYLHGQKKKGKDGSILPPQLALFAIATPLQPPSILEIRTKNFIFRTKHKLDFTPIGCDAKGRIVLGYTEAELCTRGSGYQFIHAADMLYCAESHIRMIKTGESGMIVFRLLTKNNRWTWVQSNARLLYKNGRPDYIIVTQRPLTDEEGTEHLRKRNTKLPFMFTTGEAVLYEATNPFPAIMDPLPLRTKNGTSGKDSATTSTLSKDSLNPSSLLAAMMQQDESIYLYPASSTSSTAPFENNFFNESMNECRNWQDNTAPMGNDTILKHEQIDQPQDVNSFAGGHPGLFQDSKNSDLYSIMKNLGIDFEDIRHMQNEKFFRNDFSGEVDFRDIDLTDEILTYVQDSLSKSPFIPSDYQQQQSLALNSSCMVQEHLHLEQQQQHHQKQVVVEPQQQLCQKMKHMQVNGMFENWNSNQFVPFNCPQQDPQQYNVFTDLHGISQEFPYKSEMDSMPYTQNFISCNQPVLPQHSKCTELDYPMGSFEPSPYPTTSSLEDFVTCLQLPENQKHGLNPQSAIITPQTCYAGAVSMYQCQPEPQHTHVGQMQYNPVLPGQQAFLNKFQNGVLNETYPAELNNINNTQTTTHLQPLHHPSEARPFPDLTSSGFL

For the molecule `COc1cc(C)ccc1O`, the molecule was classed as inactive in experiment [1], in experiment [2], in experiment [3], in [4], in experiment [5] and in [6]. Moreover, the molecule was called inactive in experiment [7], in experiment [8] and in experiment [9].
Regarding `Nc1ccc(C(=O)O)cc1`, in [1], the AC50 is 50 µM (active). In addition, the molecule was called inactive in experiment [2], in experiment [3], in experiment [4], in experiment [5], in [10] and in experiment [7]. The result in [8] and in [9] was inactive.
Consider `C=C[C@@]1(C)CC(=O)[C@]2(O)[C@@]3(C)[C@@H](O)CCC(C)(C)[C@@H]3[C@H](O)[C@H](OC(C)=O)[C@@]2(C)O1`, for which the AC50 was 2.59 µM (active) in [1]; 3.45 µM (active) in [2]; 0.476 µM (active) in experiment [4]; 0.51 µM (active) in [5]; 3.81 µM (active) in experiment [9]. Moreover, the outcome in [3], in experiment [6], in experiment [7] and in experiment [8] was inactive.
As for `O=C(O)CCC(=O)O`, the call in [1], in experiment [2], in [3], in experiment [4], in experiment [5] and in experiment [10] was inactive. The molecule was called inactive in experiment [7], in experiment [8] and in [9].
Take `CC(C)COC(=O)CC(C(=O)OCC(C)C)S(=O)(=O)O` (stereo unspecified): the molecule was classed as inactive in experiment [1], in experiment [2], in experiment [3], in experiment [4], in [5] and in experiment [6]. Further, the molecule was called inactive in experiment [7] and in experiment [8].
Take `C[N+](C)(C)CCCNS(=O)(=O)C(F)(F)C(F)(F)C(F)(F)C(F)(F)C(F)(F)C(F)(F)C(F)(F)C(F)(F)F`: the molecule was called inactive in experiment [1], in experiment [2], in [3], in experiment [5], in [10] and in experiment [7]. Besides, the outcome in [8] and in experiment [9] was inactive. Besides, the AC50 in experiment [4] is 55.4 µM (active).
In the case of `Oc1ccccc1Cc1ccccc1O`, the molecule was called inactive in [1], in experiment [2], in experiment [3], in experiment [4], in [6] and in experiment [7]. For the same molecule, the call in [8] and in [9] was inactive. For the same molecule, in experiment [5], the AC50 was 114 µM (active).
`C=CC(C)(O)CC/C=C(\C)CC` (stereo unspecified): the outcome in experiment [1], in experiment [2], in experiment [3], in experiment [4], in [5] and in experiment [10] was inactive. Further, the call in [7], in [8] and in [9] was inactive.
For `CC1=CC(C)C(C=O)CC1` (stereo unspecified), the molecule was called inactive in experiment [1], in experiment [2], in [3], in experiment [4], in [5] and in experiment [7]. The molecule was called inactive in experiment [8] and in [9]. The half-maximal activity concentration (AC50) in [10] was 8.87 µM (active).
In the case of `c1ccc(-c2nc3ccccc3[nH]2)cc1`, the result in experiment [1], in experiment [2], in experiment [3], in experiment [4], in [5] and in experiment [10] was inactive. Further, the call in experiment [7], in experiment [8] and in experiment [9] was inactive.
On to `CCN1CCCC1=O`, for which the outcome in [1], in [2], in experiment [3], in [4], in experiment [5] and in experiment [10] was inactive. Besides, the call in experiment [7], in experiment [8] and in experiment [9] was inactive.
Take `CC1=CCC2CC1C2(C)C` (stereo unspecified): the call in [1], in [2], in experiment [3], in experiment [4], in experiment [5] and in experiment [6] was inactive. Moreover, the call in [7], in experiment [8] and in [9] was inactive.
Take `CC1(C)CCC[C@]2(C)[C@H]3CC(=O)O[C@]3(C)CC[C@@H]12`: the molecule was called inactive in [1], in experiment [2], in [3], in experiment [4], in [5] and in experiment [6]. Besides, the molecule was classed as inactive in experiment [7], in experiment [8] and in [9].
Consider `CCCC1CCCC(=O)O1` (stereo unspecified), for which the outcome in [1], in experiment [2], in experiment [3], in experiment [4], in [5] and in [6] was inactive. Further, the molecule was called inactive in experiment [7], in [8] and in experiment [9].
`O=C(O)c1ccc2c(c1)C(=O)OC2=O`: the outcome in experiment [1], in experiment [2], in experiment [3], in [4], in [5] and in [10] was inactive. The molecule was classed as inactive in [7], in [8] and in experiment [9].
Take `CC(C)OC(=O)c1ccccc1`: the molecule was called inactive in [1], in experiment [2], in experiment [3], in experiment [4], in experiment [5] and in [10]. The molecule was called inactive in experiment [7], in experiment [8] and in [9].
As for `O=C(Oc1ccccc1)c1ccccc1O`, the outcome in experiment [1], in experiment [2], in experiment [3], in [4], in [5] and in [6] was inactive. The outcome in experiment [7], in experiment [8] and in experiment [9] was inactive.
For the molecule `CC(C)c1cc(C(C)C)cc(C(C)C)c1`, the molecule was called inactive in [1], in experiment [2], in [10] and in [8]. Besides, the AC50 in experiment [3] is 182 µM (active); in experiment [4] it was 36 µM (active); in experiment [5] it was 25.9 µM (active); in experiment [7], 180 µM (active); in experiment [9] it was 59.5 µM (active).
Regarding `CC(CC(C)C)=NO`, the result in [1], in experiment [2], in experiment [3], in experiment [4], in [5] and in experiment [6] was inactive. Further, the call in experiment [7], in experiment [8] and in experiment [9] was inactive.
For the molecule `CC(C)C(=O)OCCc1ccccc1`, the call in experiment [1], in experiment [2], in experiment [3], in [4], in experiment [5] and in experiment [10] was inactive. Further, the outcome in experiment [7], in experiment [8] and in [9] was inactive.
Take `C=CC(=O)OCC(C)OCC(C)OCC(C)OC(=O)C=C` (stereo unspecified): the molecule was called inactive in experiment [1], in [2], in experiment [3], in experiment [7], in experiment [8] and in [9]. Besides, the results for the AC50 in experiment [4], in experiment [5] and in experiment [6] were 77.1 µM (active), 68.8 µM (active) and 73.4 µM (active), respectively.
As for `O=S(=O)(O)c1ccc(N=Nc2c(O)ccc3ccccc23)cc1`, the call in experiment [1], in experiment [2], in experiment [3], in experiment [4], in experiment [5] and in experiment [7] was inactive. In addition, the molecule was classed as inactive in experiment [8] and in experiment [9]. Besides, the half-maximal activity concentration (AC50) in experiment [10] is 1.3 µM (active).
On to `C=CCNCC=C`, for which the molecule was classed as inactive in experiment [1], in [2], in [3], in experiment [4], in experiment [5] and in experiment [6]. In addition, the molecule was classed as inactive in experiment [7] and in experiment [8].
`Nc1nc(N)nc(-c2ccccc2)n1`: the result in experiment [1], in [2], in experiment [3], in experiment [4], in [5] and in [6] was inactive. The molecule was called inactive in [7], in experiment [8] and in experiment [9].
Consider `CN1CCN(C)CC1`, for which the result in [1], in experiment [2], in experiment [3], in experiment [4], in experiment [5] and in experiment [10] was inactive. Besides, the outcome in experiment [7], in experiment [8] and in experiment [9] was inactive.
As to `O=c1c(O)c(-c2ccc(O)cc2O)oc2cc(O)cc(O)c12`, the AC50 in experiment [1] is 47.5 µM (active); in [8], 19.3 µM (active). Besides, the molecule was classed as inactive in experiment [2], in experiment [3], in experiment [4], in experiment [5], in experiment [10] and in [7]. Also, the molecule was called inactive in [9].
Take `Cc1ccc(S(=O)(=O)N=C=O)cc1`: the molecule was called inactive in experiment [1], in experiment [2], in experiment [3], in [4], in [5] and in experiment [6]. Moreover, the molecule was classed as inactive in [7], in [8] and in experiment [9].
